The campaign covered roughly 330,000 compounds. About 3,800 (1.2%) were called active. For the sample, actives were picked, then their nearest neighbours and some compounds at random. Unmarked numbers belong to inactive results. Cut-off read from the data, not from the text of the source: active = inhibition above about 15%; inconclusive = no clear call, values can overlap the other calls; inactive = below that.

For 51 compounds, inhibition results are on record in PubChem BioAssay AID652115 (Broad Institute, 2013).

This experiment deals with NAD-dependent protein deacylase sirtuin-5, mitochondrial (Homo sapiens) (UniProt Q9NXA8). Briefly: blockers of sirtuin-5 deacylase activity – biochemical, fluorescence imaging, single point, set 5, primary screen (AID 652115). The settings on record: Purified SirT5, succinyl-peptide AMC, trypsin-coupled fluorescence; at 15 µM; stronger effect = higher value.
Sequence of NAD-dependent protein deacylase sirtuin-5, mitochondrial (Homo sapiens) (Q9NXA8 whole entry, looked up): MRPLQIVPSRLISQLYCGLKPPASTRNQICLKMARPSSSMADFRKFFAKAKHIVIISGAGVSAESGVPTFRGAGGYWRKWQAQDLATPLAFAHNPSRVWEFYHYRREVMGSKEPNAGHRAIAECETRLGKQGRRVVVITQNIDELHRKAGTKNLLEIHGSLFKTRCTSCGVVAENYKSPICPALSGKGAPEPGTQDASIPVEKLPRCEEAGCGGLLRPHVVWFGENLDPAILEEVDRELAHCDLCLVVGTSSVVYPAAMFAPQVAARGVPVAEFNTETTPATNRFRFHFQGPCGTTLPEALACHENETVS
`CC1=C(C(=O)N(C)C)CC(CC(=O)NCCN2CCOCC2)C(=O)N1Cc1ccccc1` (stereo unspecified): the inhibition is -4.9%.
For `Cc1ccc(NC(=O)c2csc3c2CCCC3)cc1`, the inhibition was -2.6%.
To `C[C@@H]1CN([C@H](C)CO)C(=O)c2cc(NC(=O)C3CC3)ccc2O[C@@H]1CN(C)C` belongs -4.11%; to `CCN(c1ccccc1)S(=O)(=O)c1ccc2[nH]c(=O)[nH]c2c1`, 23.9% (active).
As for `O=C(Cc1ccccn1)N1CC(=O)N2[C@H](CO)[C@@H](c3ccc(C#CC4CCCC4)cc3)[C@H]2C1`, the figure is 1.82%; as for `Cc1ccc(S(=O)(=O)N2C[C@H](O)COC[C@H]3O[C@H](CC(=O)N[C@H]4CCN(Cc5ccccc5)C4)CC[C@@H]32)cc1`, -1.53%; as for `Cc1cc(C(=O)Nc2nnc(C3CC3)s2)c(C)s1`, -4.14%.
Consider `O=C(Cc1ccccn1)NCC[C@H]1CC[C@@H](NS(=O)(=O)c2ccc(F)cc2)[C@H](CO)O1`, for which the inhibition is -3.9%.
For `Cc1ccc(S(=O)(=O)Nc2ccc3c(c2)C(=O)N([C@H](C)CO)C[C@@H](C)[C@H](CN(C)S(=O)(=O)c2ccc(C)cc2)OCCCC[C@@H](C)O3)cc1`, the inhibition is 15.5% (active).
As for `CO[C@@H]1CN(C)C(=O)c2ccc(NC(=O)c3cccc(Oc4ccccc4)c3)cc2OC[C@H](C)NC[C@@H]1C`, the figure is 0.913%; as for `O=C(C[C@H]1CC[C@@H](NC(=O)Cc2cccnc2)[C@H](CO)O1)Nc1ccc(-c2ccccc2)cc1`, 4.12%.
To `Cc1cc(N2C(=O)C(O)=C(C(=O)c3ccc(C)o3)C2c2ccc(OCc3ccccc3)cc2)no1` (stereo unspecified) belongs 19.4% (active).
On to `C[C@H](CO)N1C[C@H](C)[C@@H](CN(C)C(=O)Cc2ccncc2)Oc2ncc(C#CCN(C)C)cc2C1=O`, for which the inhibition is 6.32%.
As for `CCC(=O)N(C)C[C@@H]1Oc2ncc(C#CCC3CCCC3)cc2C(=O)N([C@@H](C)CO)C[C@H]1C`, the figure is 2.53%; as for `COCC(=O)N(C)C[C@H]1Oc2cc(C#CC(C)C)ccc2S(=O)(=O)N([C@H](C)CO)C[C@@H]1C`, 3.27%.
To `CCCC#Cc1ccc([C@@H]2[C@@H](CO)N3C(=O)CN(C(=O)Nc4cccc(F)c4)C[C@H]23)cc1` belongs 6.12%.
Take `CCN(CC(=O)NC1CCS(=O)(=O)C1)S(=O)(=O)c1ccccc1` (stereo unspecified): the inhibition is 20.8% (active).
On to `CN1c2ccc(-c3ccccc3F)cc2[C@H]2[C@H](CCN2C(=O)Cc2ccccn2)[C@H]1CO`, for which the inhibition is 2.91%.
`CC(C)Oc1ccc(C(=O)NCC(=O)Nc2ccc3c(c2)CCC3)cc1`: the inhibition was -4.19%.
To `CCCNC(=O)CCc1c(C)nc2c(c(C)nn2-c2ccccc2)c1C` belongs -2.55%.
Take `CCCN1[C@H](C(=O)N[C@H](C)c2ccccc2)[C@@H](CO)[C@@H]2Cn3c(ccc(-c4ccccc4)c3=O)[C@@H]21`: the inhibition was -2.75%.
As for `C[C@H]1CCCCO[C@@H](CN(C)Cc2ccccc2)[C@@H](C)CN([C@@H](C)CO)C(=O)c2cc(NC(=O)Cc3ccccc3)ccc2O1`, the figure is 2.55%; as for `CN1c2ccc(Br)cc2[C@H]2[C@H](CCN2S(=O)(=O)c2ccc(F)cc2)[C@@H]1CO`, 0.059%; as for `COC(=O)C(CC#Cc1ccc2c(c1)[C@]1(C(=O)N2)[C@H](c2ccccc2OCCO)N2[C@H](c3ccccc3)[C@H](c3ccccc3)OC(=O)[C@H]2[C@@H]1C(N)=O)C(=O)OC`, 19.5% (active).
As for `O=C(C[C@@H]1CC[C@H]2[C@@H](COC[C@@H](O)CN2S(=O)(=O)c2cccc(Cl)c2)O1)N1CCCCC1`, the figure is 1.52%; as for `COc1ccc(CN(C)C[C@H]2Oc3c(NS(=O)(=O)c4ccc(Cl)cc4)cccc3C(=O)N([C@H](C)CO)C[C@@H]2C)cc1`, -1.84%; as for `CO[C@H]1O[C@H](CO)[C@@H](OC(=O)Nc2ccccc2)[C@H](OC(=O)Nc2ccc3c(c2)OCO3)[C@H]1OC(=O)Nc1ccc2c(c1)OCO2`, 2.4%.
Turning to `O=C(O)C(c1ccccc1)N1C(=O)/C(=C\c2ccc(-c3cccc(Cl)c3)o2)SC1=S` (stereo unspecified), the inhibition is 43.9% (active).
As to `CN(c1ccccc1)S(=O)(=O)c1ccc2[nH]c(=O)[nH]c2c1`, the inhibition was -0.22%.
As for `O=C(N/N=C/c1ccc2c(c1)OCO2)C(=O)N1CCCC1`, the figure is -0.951%; as for `O=C(COC(=O)c1cccnc1Cl)NC12CC3CC(CC(C3)C1)C2`, 0.076%.
Take `COc1ccc(C(=O)OCC(=O)c2ccc(C)c(S(=O)(=O)N3CCOCC3)c2)cc1OC`: the inhibition was 25.2% (active).
As for `C[C@H](CO)N1C[C@H](C)[C@@H](CN(C)C)Oc2c(NC(=O)Nc3ccc(F)cc3)cccc2C1=O`, the figure is -3.52%.
For the compound `COc1ccc(CN(C)C[C@H]2Oc3ccc(NC(=O)Cc4ccccc4)cc3CC(=O)N([C@@H](C)CO)C[C@@H]2C)cc1`, the inhibition is 3.47%.
To `C[C@@H]1CN([C@@H](C)CO)S(=O)(=O)c2ccc(C#CCN(C)C)cc2O[C@@H]1CN(C)S(=O)(=O)c1cccc(F)c1` belongs 2.43%.
Take `c1ccc(CCc2ccccn2)cc1`: the inhibition was 9.65%.
In the case of `C[C@@H]1CN([C@@H](C)CO)C(=O)c2cc(NC(=O)Nc3ccc(C(F)(F)F)cc3)ccc2O[C@@H](C)CCCCO[C@@H]1CN(C)C(=O)Nc1cccc2ccccc12`, the inhibition was -1.14%.
On to `Cc1ccc(NC(=O)Cn2c(C)csc2=O)cc1`, for which the inhibition is 4.07%.
To `CC(C)NC(=O)Nc1cccc2c1O[C@H](CN(C)S(=O)(=O)c1cccs1)[C@@H](C)CN([C@H](C)CO)C2=O` belongs 23.7% (active).
For `C[C@@H]1CN([C@@H](C)CO)S(=O)(=O)c2ccc(C#Cc3ccc(F)cc3)cc2O[C@@H]1CN(C)CC1CC1`, the inhibition was 15.1% (active).
Take `CCOC(=O)Cc1ncccc1C(=O)Nc1ccc(OC(F)(F)F)cc1`: the inhibition is -0.166%.
To `COC(=O)C[C@H]1CC[C@H]2[C@@H](COc3ccc(NC(=O)C4CC4)cc3C(=O)N2C)O1` belongs 4.29%; to `O=C(Nc1ccncc1)c1ccc([N+](=O)[O-])cc1Cl`, -1.67%.
With `CCCC#Cc1cnc2c(c1)C(=O)N([C@H](C)CO)C[C@H](C)[C@@H](CN(C)C(=O)c1cccnc1)O2`, the inhibition is -3.74%.
As to `Cc1ccccc1S(=O)(=O)N[C@H]1CC[C@H](CCn2cc(-c3ccc(F)cc3)nn2)O[C@H]1CO`, the inhibition was -0.59%.
To `CN(C)CC(=O)Nc1ccc2c(c1)[C@H]1C[C@@H](CC(=O)NCc3ccc(Cl)cc3)O[C@@H](CO)[C@H]1O2` belongs 4.32%; to `C/C=C/c1ccc2c(c1)O[C@H](CN(C)C)[C@H](C)CN([C@H](C)CO)S2(=O)=O`, -0.588%.
In the case of `CN1C(=O)c2cc(NC(=O)C3CCOCC3)ccc2OC[C@@H]2O[C@H](CC(=O)NCc3ccccc3F)CC[C@H]21`, the inhibition is -13.7%.
To `COCCCNC(=S)NNC(=O)C(O)(c1ccccc1)c1ccccc1` belongs -5.23%; to `CCS(=O)(=O)N1CC(=O)N2[C@H](CO)[C@@H](c3ccc(C#Cc4cccc(F)c4)cc3)[C@@H]2C1`, -0.525%.
As for `COCC(=O)N(C)C[C@@H]1Oc2cc(C#CCC(C)C)ccc2S(=O)(=O)N([C@@H](C)CO)C[C@@H]1C`, the figure is 15.3% (active).
